Data published in the supplement of paper PMC11001985.

Compound: C#CCNC(=O)CCSSCCC(=O)NCCc1ccc(C=O)c(C=O)c1
Experiment: lysine labeling ratio R10:1 (500 µM / 50 µM probe), SILAC-ABPP in living cells; higher = lower intrinsic lysine reactivity toward the probe, active = 2 or less
Details: HeLa; probe concentrations 500 vs 50 µM
Procedure, shortened: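 The two probe levels, 50 µM and 500 µM, of an alkyne-tagged, disulfide-linked lysine probe were applied to living light and heavy SILAC HeLa cells in PBS at room temperature, and the labels were run in both forward and reverse orientation. Mixed lysates underwent biotin-azide click chemistry, trypsin digestion, neutravidin capture, DTT release and alkylation before LC-MS/MS on a TIMS-TOF Pro. R is the filtered median high-probe/low-probe MS1 peptide ratio for each lysine, summarised as the median over forward and reverse replicates. Nothing above 20 is reported; such values are set to 20.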

Chain of UniProt O75955 (O75955 whole entry): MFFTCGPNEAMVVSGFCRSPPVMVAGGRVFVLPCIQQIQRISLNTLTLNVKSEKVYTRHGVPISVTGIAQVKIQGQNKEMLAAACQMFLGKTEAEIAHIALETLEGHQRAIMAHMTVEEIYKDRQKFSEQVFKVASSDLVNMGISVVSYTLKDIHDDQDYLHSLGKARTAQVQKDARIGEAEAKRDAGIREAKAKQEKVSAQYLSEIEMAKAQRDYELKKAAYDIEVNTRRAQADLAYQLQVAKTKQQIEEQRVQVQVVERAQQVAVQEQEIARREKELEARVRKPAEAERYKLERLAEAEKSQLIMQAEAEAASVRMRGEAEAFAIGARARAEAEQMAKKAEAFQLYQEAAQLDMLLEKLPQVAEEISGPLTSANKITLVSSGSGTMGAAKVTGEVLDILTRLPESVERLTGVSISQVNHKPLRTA
Chain of UniProt P29317 (P29317 whole entry): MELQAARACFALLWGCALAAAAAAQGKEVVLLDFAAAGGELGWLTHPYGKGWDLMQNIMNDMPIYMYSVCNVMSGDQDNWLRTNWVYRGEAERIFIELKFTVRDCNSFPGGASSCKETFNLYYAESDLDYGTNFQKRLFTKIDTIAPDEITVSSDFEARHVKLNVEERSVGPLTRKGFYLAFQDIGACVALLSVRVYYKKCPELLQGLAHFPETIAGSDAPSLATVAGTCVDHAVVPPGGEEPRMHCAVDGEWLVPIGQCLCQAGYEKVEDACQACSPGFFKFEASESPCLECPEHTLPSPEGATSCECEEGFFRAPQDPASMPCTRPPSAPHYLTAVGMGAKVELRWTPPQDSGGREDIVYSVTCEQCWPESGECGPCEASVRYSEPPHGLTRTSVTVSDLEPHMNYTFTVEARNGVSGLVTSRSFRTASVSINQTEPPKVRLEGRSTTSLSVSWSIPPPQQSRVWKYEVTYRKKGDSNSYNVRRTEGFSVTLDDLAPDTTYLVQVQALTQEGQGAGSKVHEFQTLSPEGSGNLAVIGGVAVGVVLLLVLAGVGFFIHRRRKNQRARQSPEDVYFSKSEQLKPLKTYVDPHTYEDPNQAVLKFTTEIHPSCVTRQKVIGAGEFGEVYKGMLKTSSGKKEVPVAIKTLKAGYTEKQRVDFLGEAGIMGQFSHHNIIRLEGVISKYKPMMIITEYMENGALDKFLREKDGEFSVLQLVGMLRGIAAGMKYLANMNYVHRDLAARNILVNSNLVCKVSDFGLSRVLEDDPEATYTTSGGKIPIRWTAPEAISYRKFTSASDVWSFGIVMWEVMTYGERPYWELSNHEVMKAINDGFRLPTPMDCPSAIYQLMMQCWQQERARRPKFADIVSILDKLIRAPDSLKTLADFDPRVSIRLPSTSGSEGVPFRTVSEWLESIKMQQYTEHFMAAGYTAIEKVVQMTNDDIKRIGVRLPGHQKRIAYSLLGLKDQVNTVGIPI
Chain of UniProt P32004 (P32004 whole entry): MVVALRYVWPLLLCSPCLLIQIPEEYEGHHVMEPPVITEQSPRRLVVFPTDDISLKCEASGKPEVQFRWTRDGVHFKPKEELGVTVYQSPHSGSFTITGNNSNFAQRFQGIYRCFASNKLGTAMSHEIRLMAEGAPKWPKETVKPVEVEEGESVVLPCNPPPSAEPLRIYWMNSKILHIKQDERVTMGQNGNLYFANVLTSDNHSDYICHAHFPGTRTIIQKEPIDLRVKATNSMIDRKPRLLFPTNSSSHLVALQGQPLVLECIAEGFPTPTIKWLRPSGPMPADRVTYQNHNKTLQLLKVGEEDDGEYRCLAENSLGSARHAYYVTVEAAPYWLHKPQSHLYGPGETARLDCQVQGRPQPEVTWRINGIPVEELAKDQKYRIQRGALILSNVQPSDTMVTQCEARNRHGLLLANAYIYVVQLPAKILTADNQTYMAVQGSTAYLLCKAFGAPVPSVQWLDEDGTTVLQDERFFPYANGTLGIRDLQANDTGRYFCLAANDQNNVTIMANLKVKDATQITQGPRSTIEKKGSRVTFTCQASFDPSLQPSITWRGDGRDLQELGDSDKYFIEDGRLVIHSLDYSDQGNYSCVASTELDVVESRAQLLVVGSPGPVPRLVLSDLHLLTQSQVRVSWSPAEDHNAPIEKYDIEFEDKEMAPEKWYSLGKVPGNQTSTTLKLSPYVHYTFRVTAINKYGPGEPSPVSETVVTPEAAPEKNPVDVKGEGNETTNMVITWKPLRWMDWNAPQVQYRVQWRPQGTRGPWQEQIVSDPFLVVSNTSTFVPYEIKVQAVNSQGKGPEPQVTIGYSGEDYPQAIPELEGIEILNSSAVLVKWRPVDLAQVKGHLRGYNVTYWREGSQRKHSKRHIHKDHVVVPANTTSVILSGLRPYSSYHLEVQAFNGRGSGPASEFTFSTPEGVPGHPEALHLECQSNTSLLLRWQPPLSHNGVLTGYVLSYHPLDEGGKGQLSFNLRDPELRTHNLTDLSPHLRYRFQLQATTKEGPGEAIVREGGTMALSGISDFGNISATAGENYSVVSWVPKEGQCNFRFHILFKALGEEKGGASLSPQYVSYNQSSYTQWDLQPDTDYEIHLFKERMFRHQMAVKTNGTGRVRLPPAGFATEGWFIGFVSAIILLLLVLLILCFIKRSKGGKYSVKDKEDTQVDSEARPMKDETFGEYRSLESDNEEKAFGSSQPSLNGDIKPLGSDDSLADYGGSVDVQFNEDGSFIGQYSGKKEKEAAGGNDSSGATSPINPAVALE
Chain of UniProt P15529 (P15529 whole entry): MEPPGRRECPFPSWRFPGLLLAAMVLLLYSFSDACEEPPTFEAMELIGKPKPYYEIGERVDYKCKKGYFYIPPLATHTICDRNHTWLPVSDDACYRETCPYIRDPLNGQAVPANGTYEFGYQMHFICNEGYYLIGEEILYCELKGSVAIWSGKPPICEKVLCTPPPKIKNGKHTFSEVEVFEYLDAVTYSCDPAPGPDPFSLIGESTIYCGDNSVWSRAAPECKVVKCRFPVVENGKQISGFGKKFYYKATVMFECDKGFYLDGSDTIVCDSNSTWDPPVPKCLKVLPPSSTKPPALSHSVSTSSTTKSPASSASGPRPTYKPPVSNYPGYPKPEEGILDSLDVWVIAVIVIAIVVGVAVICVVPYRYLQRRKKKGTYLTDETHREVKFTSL
Chain of UniProt P07195 (P07195 whole entry, looked up): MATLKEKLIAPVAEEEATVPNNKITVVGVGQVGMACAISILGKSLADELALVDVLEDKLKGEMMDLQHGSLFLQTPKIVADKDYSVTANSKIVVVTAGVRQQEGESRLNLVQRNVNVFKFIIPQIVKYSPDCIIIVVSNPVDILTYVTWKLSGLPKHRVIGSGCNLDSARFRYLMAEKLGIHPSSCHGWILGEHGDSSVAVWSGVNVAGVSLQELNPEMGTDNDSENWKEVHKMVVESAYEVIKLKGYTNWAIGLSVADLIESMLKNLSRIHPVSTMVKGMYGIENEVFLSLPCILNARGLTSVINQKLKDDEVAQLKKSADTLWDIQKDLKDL
Chain of UniProt P08195 (P08195 whole entry): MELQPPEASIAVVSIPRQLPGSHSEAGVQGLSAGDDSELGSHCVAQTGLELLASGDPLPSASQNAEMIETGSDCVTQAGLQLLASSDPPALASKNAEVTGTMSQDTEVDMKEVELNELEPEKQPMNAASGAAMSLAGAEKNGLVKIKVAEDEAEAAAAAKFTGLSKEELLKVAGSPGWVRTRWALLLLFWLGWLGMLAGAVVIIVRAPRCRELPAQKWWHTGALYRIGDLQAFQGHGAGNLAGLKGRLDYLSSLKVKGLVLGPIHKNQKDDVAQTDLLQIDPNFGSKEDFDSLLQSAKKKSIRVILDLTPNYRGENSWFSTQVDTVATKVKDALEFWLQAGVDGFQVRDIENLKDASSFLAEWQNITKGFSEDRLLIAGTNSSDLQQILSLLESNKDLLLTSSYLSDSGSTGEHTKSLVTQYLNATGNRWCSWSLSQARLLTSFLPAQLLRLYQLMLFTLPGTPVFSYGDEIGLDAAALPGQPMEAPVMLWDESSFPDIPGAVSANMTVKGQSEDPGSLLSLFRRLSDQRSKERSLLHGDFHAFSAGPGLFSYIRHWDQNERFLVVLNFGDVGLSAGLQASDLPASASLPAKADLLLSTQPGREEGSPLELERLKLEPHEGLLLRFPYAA
Chain of UniProt P54136 (P54136 whole entry): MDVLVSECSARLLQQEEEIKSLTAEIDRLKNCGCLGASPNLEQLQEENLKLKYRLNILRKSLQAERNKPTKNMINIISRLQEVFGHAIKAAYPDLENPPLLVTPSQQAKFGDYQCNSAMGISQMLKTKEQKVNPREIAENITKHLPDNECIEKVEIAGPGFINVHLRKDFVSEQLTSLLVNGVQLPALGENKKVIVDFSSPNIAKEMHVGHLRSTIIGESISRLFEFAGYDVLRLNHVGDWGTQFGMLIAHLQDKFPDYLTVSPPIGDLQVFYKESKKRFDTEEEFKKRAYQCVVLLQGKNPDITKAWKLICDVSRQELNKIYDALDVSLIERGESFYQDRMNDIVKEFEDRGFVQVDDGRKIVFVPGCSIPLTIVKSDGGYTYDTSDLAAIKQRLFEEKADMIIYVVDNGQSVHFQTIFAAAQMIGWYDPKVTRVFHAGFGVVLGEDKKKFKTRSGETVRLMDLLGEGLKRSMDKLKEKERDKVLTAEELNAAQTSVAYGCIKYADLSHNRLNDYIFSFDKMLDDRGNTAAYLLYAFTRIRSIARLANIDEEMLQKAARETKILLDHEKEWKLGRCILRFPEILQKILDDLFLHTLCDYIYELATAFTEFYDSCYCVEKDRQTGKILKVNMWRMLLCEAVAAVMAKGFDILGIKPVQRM
Chain of UniProt P67809 (P67809 whole entry): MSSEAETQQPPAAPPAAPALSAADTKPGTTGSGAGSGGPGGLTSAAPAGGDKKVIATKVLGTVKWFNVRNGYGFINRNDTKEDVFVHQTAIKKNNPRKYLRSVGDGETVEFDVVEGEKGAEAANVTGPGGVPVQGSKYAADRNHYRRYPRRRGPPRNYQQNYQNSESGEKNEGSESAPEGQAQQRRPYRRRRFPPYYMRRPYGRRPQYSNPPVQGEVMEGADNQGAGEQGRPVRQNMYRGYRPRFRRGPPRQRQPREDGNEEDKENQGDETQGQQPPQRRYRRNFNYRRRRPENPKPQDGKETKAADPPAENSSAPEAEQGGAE

Lysine labeling ratio R10:1, inactive:
FSCN1 (lysine site: K399) (UniProt Q16658) 3.81, UniProt P62913 (lysine site: K67) 3.62, VAPA (lysine site: K211) (UniProt Q9P0L0) 4.3, PTPRM (lysine site: K375) (UniProt P28827) 5.3, SLC3A2 (lysine site: K615) (UniProt P08195) 3.54, UniProt P08727 (lysine site: K140) 2.21, UniProt Q9Y653 (lysine site: K215) 4.06, CNP (lysine site: K197) (UniProt P09543) 2.88, RPS19 (lysine site: K122) (UniProt P39019) 4.72, UniProt P61978 (lysine site: K405) 6.82, KRT18 (lysine site: K426) (UniProt P05783) 9.55, UniProt Q96TA1 (lysine site: K479) 2.71, YBX1 (lysine site: K170) (UniProt P67809) 9.44, THRAP3 (lysine site: K346) (UniProt Q9Y2W1) 2.43, L1CAM (lysine site: K568) (UniProt P32004) 3.06, LDHB (lysine site: K156) (UniProt P07195) 6.77, HNRNPU (lysine site: K186) (UniProt Q00839) 4.06, MSLN (lysine site: K299) (UniProt Q13421) 3.1, SPTAN1 (lysine site: K825) (UniProt Q13813) 4.08, FLOT1 (lysine site: K220) (UniProt O75955) 2.84, UniProt P62277 (lysine site: K70) 6.69, EPHA2 (lysine site: K475) (UniProt P29317) 2.38, UniProt P62249 (lysine site: K131) 2.97, PTGFRN (lysine site: K632) (UniProt Q9P2B2) 11.6, SLC4A7 (lysine site: K890) (UniProt Q9Y6M7) 4.29, UniProt P25705 (lysine site: K167) 2.05, UniProt Q16790 (lysine site: K133) 8.23, IGSF3 (lysine site: K92) (UniProt O75054) 2.4, UniProt P62805 (lysine site: K17) 2.71, CD46 (lysine site: K224) (UniProt P15529) 6.48

Lysine labeling ratio R10:1, active:
RARS (lysine site: K557) (UniProt P54136) 1.64, LMO7 (lysine site: K1248) (UniProt Q8WWI1) 0.993, LAMC1 (lysine site: K1566) (UniProt P11047) 0.555, HNRNPM (lysine site: K239) (UniProt P52272) 1.67, NSUN2 (lysine site: K257) (UniProt Q08J23) 1.71, SUB1 (lysine site: K41) (UniProt P53999) 1.41, APOA4 (lysine site: K79) (UniProt P06727) 1.22, UniProt P55285 (lysine site: K365) 0.61, UniProt Q16363 (lysine site: K682) 1.54, UniProt O60245 (lysine site: K810) 0.802
